# TDP1 cell noCPT – qHTS for Inhibitors of human tyrosyl-DNA phosphodiesterase 1 (TDP1): qHTS in cells in absence of CPT; DT40 Tdp1-/- hTDP1 cells, no CPT, ATP luminescence, 48 h; Potency, µM (highest dose often 46.2 µM), without a hit: top-dose activity change, negative = growth inhibition, most hits filed as inhibitors; 420,000 tested, 15% active; AID 686978, 2013; note: nearly all actives have a fitted effect of over 55% in size
#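 Growth of hTDP1-complemented DT40 Tdp1-knockout cells is measured by ATP luminescence after at least 48 hr compound exposure at 37 °C, with DMSO substituting for the 20 nM CPT used in the parallel screen.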
# KB-V1 cytotox – qHTS assay for MDR1-selective chemotherapeutics: Primary screen using the drug-selected MDR subline cells KB-V1. AID 1347076, 2019. Potency, µM (highest dose often 46.1 µM), most hits filed as cytotoxic. 400,000 tested, 3.4% active. KB-V1 MDR cells viability, CellTiter-Glo, 72 h; note: nearly all actives have a fitted effect of over 60% in size
#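 KB-V1, DMEM (no phenol red) + 10% FBS; cpd pin-transferred, titration series; 72 h, 37 degrees C; CellTiter-Glo, luminescence. Data normalized, curve-fit.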
# KB-3-1 tox – qHTS assay for MDR1-selective chemotherapeutics: Primary screen using the parental adenocarcinoma cell KB-3-1. KB-3-1 viability, CellTiter-Glo ATP luminescence, 72 h. Potency, µM (series often up to 46.1 µM), most hits filed as cytotoxic. 400,000 tested, 1.4% active; note: nearly all actives have a fitted effect of over 60% in size
#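 72 h, 37 °C compound treatment of KB-3-1 parental cells; CellTiter-Glo added, 10 min, luminescence read. Data corrected against DMSO-only plates and normalized before curve fitting.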
# HT1080-NT tox – qHTS for induction of synthetic lethality in tumor cells producing 2HG: qHTS for the HT-1080-NT fibrosarcoma cell line. HT-1080-NT fibrosarcoma viability, CellTiter-Glo ATP luminescence, 48 h. Potency, µM (titrated, usually from 46.1 µM), for inactives: at the highest dose activity, negative = less viability, usual class: cytotoxic. 360,000 tested, 1.6% active;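 note: NT is the 2HG producing partner of a matched IDH1 knockdown line; 0% = DMSO-treated cells and -100% = media-only wells without cells; nearly all actives have a fitted effect of over 55% in size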
#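 Fibrosarcoma NT cells, 750 per well in 5% FBS RPMI, were exposed to compound for 48 hours. Viability: CellTiter-Glo luminescence.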
# HT1080 IDH1KD tx – qHTS for induction of synthetic lethality in tumor cells producing 2HG: qHTS for the HT-1080-IDH1KD cell line; HT-1080 IDH1 knockdown viability, ATP luminescence, 48 h; Potency, µM (doses to about 46.1 µM), for the others: at the highest dose activity, negative = toxicity, actives largely listed as cytotoxic; 360,000 tested, 2% active;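 note: 0% = DMSO wells and -100% = cell-free medium wells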
#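 Cytotoxicity counter-line: IDH1KD HT-1080, 48 h, CellTiter-Glo. Curves classed by r2, magnitude and activity.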
# TDP1 cell CPT – qHTS for Inhibitors of human tyrosyl-DNA phosphodiesterase 1 (TDP1): qHTS in cells in presence of CPT | 420,000 tested, 12% active | Potency, µM (doses to about 46.2 µM), for the others: at the highest dose activity change, negative = growth inhibition, actives largely listed as inhibitors | chicken DT40 Tdp1-/-;hTDP1 cells + 20 nM CPT, ATP luminescence, 48 h; note: nearly all actives have a fitted effect of over 55% in size
#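 Chicken DT40 Tdp1-/- cells complemented with human TDP1, 400 cells/well, exposed to compounds plus 20 nM camptothecin for at least 48 h at 37 C; viability read as ATP content by CellTiter-Glo luminescence.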
# Active calls of the source: *; i = inactive; u = inconclusive; x = no result given. An excerpt weighted towards active compounds, which were near 19% of everything screened. Calls come from the whole dose curve; as a rule, active = well fitted curve in the direction sought with a large enough effect; inconclusive = small, poorly fitted or top-dose-only effect, or another doubt; inactive = no such curve, though single readings can be large; an effect the other way counts as inactive or inconclusive. Unless noted, % is set by controls: 0 for no effect and ±100 for the full control effect; potency is the fitted concentration of half-maximal effect.
SMILES,TDP1 cell noCPT,KB-V1 cytotox,KB-3-1 tox,HT1080-NT tox,HT1080 IDH1KD tx,TDP1 cell CPT
Cc1noc(C)c1C(=O)OCC(=O)C12CC3CC(CC(C3)C1)C2,-1%,i,i,3%,6%,-3%
CCN(N=O)c1ccc(/C=C2\C=Cc3ccccc32)cc1,-26%,u,i,x,x,4%
CCNc1ncc2nc(-c3ccccc3)c(=O)n(Cc3cccc(OC)c3)c2n1,1%,x,x,x,x,2%
COc1ccc(NC(=O)CCc2c(C)nc3c(-c4ccc(F)cc4)c(C)nn3c2C)c(OC)c1,21µM*,i,i,x,x,23µM*
COc1ccc(Cl)cc1NC(=O)Cn1cnc2c1c(=O)n(C)c(=O)n2C,u,i,i,x,x,u
CCOc1nc(SCCOc2ccc(Cl)cc2Cl)nc(N(C)C)n1,u,21µM*,i,26%,5%,u
COc1ccc(S(=O)(=O)N(CC(=O)NCCSc2ccccc2)c2ccc(Cl)cc2)cc1,12µM*,i,i,x,x,16µM*
Cc1[nH]n(-c2ccccc2)c(=O)c1/C=N/n1c(C)nc2ccccc2c1=O,u,u,i,-5%,-8%,u
COC(=O)Cn1c(CN(C)Cc2ccccc2)nc2c1c(=O)n(C)c(=O)n2C,u,u,u,16%,8%,u
COc1ccccc1/C=N\Nc1cn[nH]c(=O)c1Cl,u,8.2µM*,i,-29%,u,7%
COc1ccc(C(=O)NCCNc2nc3cc(C)cc(C)c3cc2C#N)c(OC)c1,u,i,i,13%,5%,u
CCOC(=O)c1nc(NCc2ccccc2)c2ccccc2n1,u,i,i,4%,1%,u
CN(C)c1ccc(CNC(=O)C2(C)Cc3c(-c4ccc5c(c4)OCO5)ccnc3O2)cc1 (stereo not given),3.7µM*,12µM*,7.3µM*,u,u,4.6µM*
Cc1cc(=O)n2[nH]c(N)c(N=Nc3ccccc3F)c2n1,16µM*,u,21µM*,u,u,u
Cc1ccc(CC(=O)Nc2nc3ccccc3[nH]2)cc1C,1.8µM*,i,i,u,-18%,3.5µM*
Cc1cc(C(=O)N2CCCC(CO)(Cc3ccc(F)cc3)C2)c(C)o1 (stereo not given),23µM*,u,i,9%,12%,23µM*
CCOC(=O)CNC(=O)c1cccnc1Oc1ccc(Cl)cc1,9%,i,i,0%,-5%,7%
CCOC(=O)c1ccc(-c2ccc(N3C(c4cccc(OC)c4)=Cc4ccc(F)cc4C3CC(C)=O)cc2)cc1F (stereo not given),-17%,i,i,-4%,17%,-23%
Cc1cc(C(=O)CN2C(=O)NC3(CCCCC3)C2=O)c(C)n1-c1ccc2c(c1)OCO2,21µM*,i,i,-12%,-13%,u
Cc1ccc(S(=O)(=O)N(CC(=O)NCCc2ccc(Cl)cc2)c2ccccc2C)cc1,13µM*,i,i,x,x,18µM*
CC1(C)CC(=O)c2c(-c3cccs3)n[nH]c2C1,-3%,u,i,7%,0%,-21%
Cc1c(C(=O)NCc2cccc([N+](=O)[O-])c2)sc(=O)n1Cc1ccc(C(C)C)cc1,u,9.2µM*,u,-8%,-8%,u
CN1CCN(c2ccc(NC(=O)c3cc(S(N)(=O)=O)ccc3N3CCOCC3)cc2)CC1,3%,i,i,2%,-1%,10%
Cc1cc(OCCn2cc(C(=O)c3cccs3)c3ccccc32)ccc1Cl,16µM*,i,i,x,x,16µM*
COc1ccc(N2CCN(C(=O)CCc3c(C)nc4cc(-c5ccc(OC)cc5OC)nn4c3C)CC2)cc1,16µM*,i,i,x,x,21µM*
SMILES,TDP1 cell noCPT,KB-V1 cytotox,KB-3-1 tox,HT1080-NT tox,HT1080 IDH1KD tx,TDP1 cell CPT
COc1cccc(-c2csc(Nc3ccc(Oc4ccccc4)cc3)n2)c1,u,i,i,-15%,-10%,u
Cc1ccccc1N1CCN(S(=O)(=O)c2nnc(NC(=O)c3ccc(C(C)C)cc3)s2)CC1,u,i,i,x,x,u
CC1Oc2ccccc2N(CC(=O)N2CCCCC2)C1=O (stereo not given),-15%,i,i,-3%,10%,15%
COc1cc(C(O)c2nc(-c3cccc(NC(C)=O)c3)cs2)ccc1F (stereo not given),16µM*,i,i,2%,-1%,u
CCCn1c(SCC(=O)c2cc(C)n(-c3ccc4c(c3)OCO4)c2C)n[nH]c1=O,6.5µM*,2.9µM*,12µM*,-11%,-19%,23µM*
Cn1c(CC(=O)Nc2ccccc2F)nnc1SCC(=O)NC1=NCCS1,-20%,i,i,u,6%,u
CCOC(=O)/C(N)=C/c1ncc(C(F)(F)F)cc1Cl,-10%,i,i,13%,22%,-22%
CN(C(=O)CSC1=NCCS1)c1ccccc1,-5%,i,i,17%,14%,0%
Cc1ccc(Cl)cc1N1CCN(C(=O)c2cccn2-c2nnc(N3CCCCC3)s2)CC1,13µM*,i,i,x,x,18µM*
COc1cc(/C=N/N2C(=O)CSC2=S)ccc1O,-24%,i,u,13%,21%,-16%
Cc1cc(C)c2oc(-c3ccc(C)c(NC(=O)/C=C/c4ccco4)c3)nc2c1,u,i,i,x,x,u

# Compound activity: PubChem, National Center for Advancing Translational Sciences (NCATS)
